Drawing on PubChem BioAssay (NCI), this text covers growth for 12 molecules.

About 83,000 compounds went through this panel and 20% of them were active in at least one assay; those are over-represented in the sample as a whole.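 A percent growth of 40 corresponds to 60% growth inhibition; 0 means no net growth; -100 means all cells died. Active threshold: below 10.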 Unmarked numbers belong to inactive results. Calls of active or inactive are those of the source.

Experiment in all cases: NCI-60 one-dose screen, 48 h (100 = growth as untreated, 0 = no growth, -100 = all killed)
What all share (conditions): 10 µM unless noted

The subject of experiment [1] is NCI-H23 lung.
For experiment [2], the system named is NCI-H226 lung.
Experiment [3] relates to NCI-H322M lung.
Experiment [4] relates to HOP-62 NSCLC.
For experiment [5], the system named is NCI-H460 lung.
Experiment [6] concerns HOP-92 NSCLC.
Experiment [7] concerns NCI-H522 lung.
Experiment [8] concerns A549/ATCC NSCLC.
The subject of experiment [9] is 786-0 renal.
In experiment [10] the test system is COLO 205 colon.
Experiment [11] has as its system DU-145 prostate.
Experiment [12] has as its system K-562 leukemia.
The test system of experiment [13] is MALME-3M melanoma.
Experiment [14] relates to MDA-MB-231 breast.
Experiment [15] deals with SF-268 CNS.
Experiment [16] has as its system SF-295 CNS.
In experiment [17] the test system is SF-539 CNS.
The test system of experiment [18] is UACC-257 melanoma.
The subject of experiment [19] is M14 melanoma.

`CC(=O)c1c[nH]c2ccc(-c3ccnc(Nc4ccc(NC(=O)C5CCCC5)c(CN5CCOCC5)c4)n3)cc12`: the growth in experiment [1] is -36.4% (active); in [2], -0.452% (active); in experiment [3] it was -11.5% (active); in experiment [4], 2.51% (active); in [5] it was -60.6% (active); in experiment [6], -5.65% (active). Moreover, the growth in [7] was -17.9% (active); in experiment [8], 4.82% (active); in [9], 0.29% (active); in [10], -31.9% (active); in [11], -1.77% (active); in experiment [12] it was 5.74% (active). Also, the growth was -81.8% (active) in experiment [13]; -8.4% (active) in experiment [14]; -41.7% (active) in [15]; -46.2% (active) in [16]; -84.6% (active) in experiment [17]; -27.5% (active) in [18]. In experiment [19], the growth is -67.7% (active).
In the case of `COC(=O)Nc1ccc(NC(=O)OC)cc1`, the growth in experiment [1] was 97.6%; in [2] it was 96.7%; in [3], 100%; in experiment [4], 77.7%; in experiment [5], 106%; in [6], 84.7%. For the same molecule, the growth is 73.6% in experiment [7]; 69.7% in [8]; 93.3% in experiment [9]; 111% in [10]; 110% in experiment [11]; 103% in [12]. The growth is 105% in [13]; 120% in [14]; 103% in experiment [15]; 99.7% in experiment [16]; 106% in experiment [17]; 66.3% in experiment [18]. Further, in experiment [19], the growth is 83.7%.
Regarding `Clc1cc(Cl)cc(N2N=C(c3cccc(Nc4ccncc4)c3)CC2c2ccc(Br)cc2)c1` (stereo not drawn), the growth in [1] is 64.4%; in experiment [2], 85.7%; in [3] it was 73.1%; in experiment [4], 33.7%; in [5], -81.8% (active); in experiment [6], 65.8%. For the same molecule, the growth is 69.7% in experiment [7]; 19.1% in experiment [8]; 105% in experiment [9]; -40.5% (active) in experiment [10]; 35.2% in [11]; 1.66% (active) in [12]. Besides, the growth in [13] was 23.7%; in [14], 57.1%; in [15], 77.1%; in [16] it was 36.9%; in [17], 76.6%; in experiment [18], 79.4%. In experiment [19], the growth was 108%.
With `COc1ccc(C(=O)c2cc3c(N)c(C(=O)Nc4cccc(Cl)c4C)sc3nc2C)cc1`, the growth in experiment [1] is 29.3%; in experiment [2] it was 44%; in experiment [3] it was 52.6%; in experiment [4], 29.1%; in experiment [5], 6.21% (active); in [6], 27.7%. In addition, the growth in experiment [7] was -8.11% (active); in experiment [8], 13.2%; in experiment [9], 29%; in [10], -26.2% (active); in experiment [11] it was 9.62% (active); in experiment [12], 2.9% (active). Moreover, the growth in experiment [13] is 54.5%; in [14], 15%; in experiment [15], 18.4%; in experiment [16], 26.5%; in [17] it was -10.2% (active); in [18], 57.6%. Further, the growth in experiment [19] is 5.63% (active).
Turning to `CC(N)C(=O)NNc1n[nH]c(=S)n1N` (stereo not drawn), the growth was 100% in [1]; 97.1% in experiment [2]; 92% in [3]; 106% in experiment [4]; 103% in experiment [5]; 94.6% in experiment [6]. For the same molecule, the growth in experiment [7] is 98%; in experiment [8] it was 102%; in [9], 95.8%; in experiment [10], 111%; in experiment [11] it was 109%; in experiment [12], 107%. The growth was 94% in experiment [13]; 105% in [14]; 94.2% in experiment [15]; 94.7% in experiment [16]; 100% in experiment [17]; 98.8% in experiment [18]. Further, the growth in experiment [19] was 95.2%.
As to `COc1ccc(C2CC(c3cccc(Nc4ccncc4)c3)=NN2c2ccc(Cl)cc2)cc1` (stereo not drawn), the growth was 83% in experiment [1]; 88.8% in experiment [2]; 73.7% in [3]; 25.3% in experiment [4]; -85.9% (active) in experiment [5]; 51.5% in experiment [6]. In addition, the growth in experiment [7] is -23% (active); in [8] it was 35.9%; in experiment [9], 102%; in experiment [10] it was -65.9% (active); in experiment [11] it was 23.6%; in experiment [12], 0.0732% (active). Besides, the growth in experiment [13] is -49.9% (active); in [14] it was 40.6%; in experiment [15] it was 62.1%; in experiment [16], 53.9%; in [17] it was 76.4%; in experiment [18], 12.6%. Also, the growth in experiment [19] was 100%.
Take `COc1cc(-c2cc(=O)oc3cc(O)ccc23)cc(OC)c1OC`: the growth is 88.1% in experiment [1]; 87.3% in [2]; 96.7% in experiment [3]; 87.6% in experiment [4]; 69.5% in [5]; 54.2% in [6]. The growth in experiment [7] was 80.2%; in experiment [8], 90.1%; in experiment [9] it was 99.7%; in experiment [10], 99.4%; in experiment [11] it was 96.3%; in experiment [12] it was 66.2%. Further, the growth in experiment [13] was 90.1%; in experiment [14], 89.3%; in experiment [15] it was 88.7%; in experiment [16], 93.4%; in experiment [17] it was 93.4%; in experiment [18] it was 99.3%. Besides, the growth in experiment [19] was 98.3%.
Take `CN1CCN(CCCOc2ccc3ncnc(Nc4ccc(Oc5cccc(C(F)(F)F)c5)c(Cl)c4)c3c2)CC1`: the growth in experiment [1] was 44.4%; in experiment [2] it was 85.6%; in experiment [3], 11.3%; in [4], 1.07% (active); in experiment [5], -66.9% (active); in experiment [6], 29.4%. The growth is -3.31% (active) in [7]; 21.5% in experiment [8]; -81% (active) in [9]; -51.8% (active) in [10]; -8.56% (active) in [11]; -13.1% (active) in experiment [12]. For the same molecule, the growth is -90.2% (active) in [13]; -74.6% (active) in experiment [14]; 28.1% in experiment [15]; -64.7% (active) in experiment [16]; -89.3% (active) in experiment [17]; -53.5% (active) in experiment [18]. In addition, the growth in experiment [19] was -62.8% (active).
For `Clc1ccc(C2CC(c3cccc(Nc4ccncc4)c3)=NN2c2ccccc2)cc1` (stereo not drawn), the growth is 84.3% in [1]; 93.1% in experiment [2]; 69.7% in [3]; 0.979% (active) in [4]; -70.5% (active) in experiment [5]; 55.8% in experiment [6]. For the same molecule, the growth is -39.1% (active) in experiment [7]; 27.3% in [8]; -94.3% (active) in experiment [9]; -63.6% (active) in experiment [10]; 56.7% in [11]; 0.432% (active) in [12]. Besides, the growth is -72% (active) in experiment [13]; 75.2% in [14]; 82.1% in [15]; 70% in [16]; 71.5% in experiment [17]; 34.5% in experiment [18]. Besides, in experiment [19], the growth was -80.6% (active).
`COc1ccc(/C=C(/c2ccccc2)[N+](=O)[O-])cc1`: the growth in experiment [1] was -47.9% (active); in experiment [2], -6.73% (active); in experiment [3] it was 4.07% (active); in experiment [4], -36.2% (active); in experiment [5] it was -23.3% (active); in experiment [6] it was -55.6% (active). In addition, the growth in experiment [7] was -83.6% (active); in experiment [8], 5.17% (active); in [9] it was -93.4% (active); in experiment [10], -71.9% (active); in [11], -85.5% (active); in [12], -7.82% (active). Further, the growth is -44.2% (active) in experiment [13]; -49.3% (active) in experiment [14]; 47.6% in experiment [15]; 33.2% in experiment [16]; -89.2% (active) in [17]; -0.12% (active) in experiment [18]. For the same molecule, the growth in experiment [19] is 42.8%.
In the case of `COc1ccccc1/C=C1\COc2ccc(-c3ccccc3)cc2C1=O`, the growth is 68% in [1]; 88.4% in [2]; 80% in experiment [3]; -55.3% (active) in [4]; 12.2% in [5]; 49.3% in experiment [6]. Also, the growth was 51.9% in [7]; 37.8% in [8]; -49.2% (active) in experiment [9]; 9.86% (active) in experiment [10]; 7.94% (active) in experiment [11]; 3.54% (active) in [12]. Moreover, the growth in [13] is 73.7%; in experiment [14], 43.8%; in experiment [15] it was 22.1%; in [16], 22.2%; in [17] it was 30.5%; in experiment [18], 56.9%. Moreover, the growth in experiment [19] was 17.4%.
Consider `CCNC(=O)c1[nH]cc(-c2ccc(OC)cc2)c1-c1cc(OC)cc(OC)c1`, for which the growth in experiment [1] is 91.9%; in experiment [2], 88.7%; in experiment [3], 97.7%; in experiment [4], 97.5%; in experiment [5] it was 99%; in experiment [6] it was 72.9%. The growth in experiment [7] is 62.6%; in [8], 91.3%; in experiment [9], 95.6%; in [10], 105%; in [11], 108%; in [12] it was 45.1%. Also, the growth was 93% in experiment [13]; 82.1% in experiment [14]; 96.7% in experiment [15]; 96.7% in experiment [16]; 99.2% in [17]; 103% in experiment [18]. Besides, the growth in experiment [19] is 95.8%.
